Where “and” joins values, the source holds several entries; their conditions need not be identical. Identical values can stand only once. Records with an inconclusive call do not appear. Unmarked numbers belong to inactive results. Calls of active or inactive are those of the source. Calls follow the shape of the dose curve; as a rule, active = well fitted inhibition curve with a large enough effect in the repeat runs; inconclusive = weak or mixed curves; inactive = no such curve, though single readings can be large or run the other way.
Target: Cytochrome P450 2C9 (Homo sapiens) (UniProt P11712)
Sequence (P11712 whole entry, looked up): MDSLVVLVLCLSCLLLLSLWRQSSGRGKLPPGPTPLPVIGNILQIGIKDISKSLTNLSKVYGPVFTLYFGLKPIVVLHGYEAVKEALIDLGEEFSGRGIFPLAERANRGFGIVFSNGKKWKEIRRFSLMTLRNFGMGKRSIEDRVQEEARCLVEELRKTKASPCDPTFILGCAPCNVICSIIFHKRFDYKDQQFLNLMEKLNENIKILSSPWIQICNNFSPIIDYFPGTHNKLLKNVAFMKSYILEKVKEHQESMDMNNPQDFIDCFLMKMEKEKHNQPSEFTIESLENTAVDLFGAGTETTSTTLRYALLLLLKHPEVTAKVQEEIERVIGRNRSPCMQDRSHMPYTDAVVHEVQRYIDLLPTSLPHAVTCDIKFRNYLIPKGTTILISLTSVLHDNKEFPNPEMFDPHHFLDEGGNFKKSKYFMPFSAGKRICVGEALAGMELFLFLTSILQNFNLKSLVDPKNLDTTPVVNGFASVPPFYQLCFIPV
Experiment: Cytochrome P450 family 2 subfamily C member 9 (CYP2C9) small molecule antagonists: luciferase biochemical (cell-free) qHTS assay (AID 1645842); also: nearly all actives have a fitted effect of over 55% in size
Conditions: P450-Glo CYP2C9 enzyme assay, luciferin luminescence; series mostly up to 57.4 µM; activity change, negative = inhibition: at the top concentration
Experimental: National Center for Advancing Translational Sciences [NCATS] Assay Overview: Cytochrome P450 (CYP) enzymes are membrane-bound hemeproteins that play a key role in metabolism of drugs and xenobiotics. Assaying the effect of chemicals on CYP isozymes is useful to minimize the adverse drug reactions and toxicities in drug development process. Chemical compounds were tested for their effect on CYP enzyme activities by using P450-Glo (TM) screening systems (Promega Corporation, Madison, WI). These systems provide a luminescent method containing proluciferin substrates and are converted to luciferin products by CYP isozymes. The luciferin products formed are detected with a luciferin detection reagent, and the amount of light produced is proportional to CYP activity. P450-Glo (TM) CYP2C9 screening system (Catalog. No. V9790) was used to detect the compounds that interfere in CYP2C9 activity.
Assay Protocol Summary: Two ul of enzyme-substrate mix supplemented with 0.4% Bovine Serum Albumin was dispensed into medium binding white/solid 1536-well plates (Greiner Bio-One North America Inc., Monroe, NC) using a Flying Reagent Dispenser (FRD, Aurora Discovery, San Diego, CA). […] The assay plates were incubated at room temperature for 10 min. Then 2 ul of NADPH regeneration solution was added to each well of the assay plates using an FRD and incubated at 37C for 1 h. The reaction was stopped by adding 4 ul of detection reagent using an FRD and after 20 min incubation at room temperature, the luminescence signal was measured using a ViewLux plate reader (Perkin Elmer, Shelton, CT). Data were expressed as relative luminescence units.
% is scaled to controls: 0 for no effect and ±100 for the full control effect; potency is read from the fitted curve at half-maximal effect.

Row | Structure (SMILES) | activity change, negative = inhibition | Potency
1 | CS(=O)(=O)c1ccc([C@@H](O)[C@@H](CO)NC(=O)C(Cl)Cl)cc1 | 5.95% | –
2 | O=c1oc2c(O)c(O)cc3c(=O)oc4c(O)c(O)cc1c4c23 | 14.3% [at 23.9 µM] | –
3 | CCOC(=O)[C@H](CCc1ccccc1)N[C@H]1CS[C@H](c2cccs2)CN(CC(=O)O)C1=O | – | inactive
4 | COc1ccc(-c2ccc3cc(C(=O)O)ccc3c2)cc1C12CC3CC(CC(C3)C1)C2 | 11% | –
5 | O=S(=O)(c1cccc2cnccc12)N1CCCNCC1 | -18.1% | –
6 | CC(C)(C)C(=O)OCOP(=O)(COCCn1cnc2c(N)ncnc21)OCOC(=O)C(C)(C)C | 3.3% | –
7 | Nc1nc(F)nc2c1ncn2[C@@H]1O[C@H](CO)[C@@H](O)[C@@H]1O | 3.95% | –
8 | COc1ccc(C(=O)CC(=O)c2ccc(C(C)(C)C)cc2)cc1 | -6.31% | –
9 | O=C(NCC1CN(c2ccc(N3CCOCC3=O)cc2)C(=O)O1)c1ccc(Cl)s1 (stereo not given) | – | 8.71 µM (active) and 3.79 µM (active)
10 | CC(=O)Oc1ccccc1C(=O)Nc1ncc([N+](=O)[O-])s1 | – | 2.75 µM (active)
11 | NC(=O)c1cccnc1 | 8% | –
12 | COc1cnc(NS(=O)(=O)c2ccc(N)cc2)nc1 | 11.6% | –
13 | CCOCC(O)COc1ccc(NC(=O)CC[S+](C)C)cc1 (stereo not given) | 11.1% | –
14 | CCCN[C@H]1CCc2nc(N)sc2C1 | 10.3% | –
15 | CN1CCN(c2c(F)cc3c(=O)c(C(=O)O)cn(CCF)c3c2F)CC1 | 18.2% | –
16 | CC[C@H](NC(C)C)[C@H](O)c1ccc(O)c2[nH]c(=O)ccc12 | -2.54% | –
17 | CCOC(=O)[C@H](CCc1ccccc1)N[C@H]1CCc2ccccc2N(CC(=O)O)C1=O | – | 4.9 µM (active)
18 | CCCCc1oc2ccc(NS(C)(=O)=O)cc2c1C(=O)c1ccc(OCCCN(CCCC)CCCC)cc1 | – | 12.3 µM (active) and 12 µM (active)
19 | O=P(O)(O)C(O)(Cc1cccnc1)P(=O)(O)O | 13.7% | –
20 | O=C(O)c1cc(=O)[nH]c(=O)[nH]1 | – | inactive

Row | Structure (SMILES) | activity change, negative = inhibition | Potency
21 | CNC1CCCN(c2c(F)cc3c(=O)c(C(=O)O)cn(C4CC4)c3c2OC)C1 (stereo not given) | 13.3% | –
22 | Cc1nnc(NS(=O)(=O)c2ccc(N)cc2)s1 | – | 17.4 µM (active)
23 | CC(C(=O)O)c1ccc2c(c1)CC(=O)c1ccccc1S2 (stereo not given) | -6.68% | –
24 | CCc1c2c(nc3ccc(OC(=O)N4CCC(N5CCCCC5)CC4)cc13)-c1cc3c(c(=O)n1C2)COC(=O)[C@]3(O)CC | -10.3% | –
25 | CCN[C@H]1C[C@H](C)S(=O)(=O)c2sc(S(N)(=O)=O)cc21 | 2.46% | –
26 | CC(C)(C#N)c1cc(Cn2cncn2)cc(C(C)(C)C#N)c1 | – | 6.17 µM (active)
27 | Cn1nnc2c(C(N)=O)ncn2c1=O | 5.31% | –
28 | C[C@@H](CN1CC(=O)NC(=O)C1)N1CC(=O)NC(=O)C1 | 10.3% | –
29 | CN(C)CCc1c[nH]c2ccc(CS(=O)(=O)N3CCCC3)cc12 | -0.436% | –
30 | Nc1nc(=S)c2[nH]cnc2[nH]1 | – | 15.5 µM (active)
31 | O[C@@H](CNC[C@H](O)[C@H]1CCc2cc(F)ccc2O1)[C@@H]1CCc2cc(F)ccc2O1 | -6.49% | –
32 | Cc1noc(NS(=O)(=O)c2ccc(N)cc2)c1C | 1.76% | –
33 | CC1(C)[C@H](C(=O)O)N2C(=O)C[C@H]2S1(=O)=O | -1.82% | –
34 | Cn1c(=O)c2c(ncn2CC(O)CO)n(C)c1=O (stereo not given) | 9.04% | –
35 | CNC(=O)c1cc(Oc2ccc(NC(=O)Nc3ccc(Cl)c(C(F)(F)F)c3)cc2)ccn1 | – | 19.5 µM (active)
36 | COc1cc2c(Nc3ccc(Br)cc3F)ncnc2cc1OCC1CCN(C)CC1 | 12.6% | –
37 | NNC(=O)c1ccncc1 | -7.29% | –
38 | COc1ncnc(NS(=O)(=O)c2ccc(N)cc2)c1OC | 0.172% | –
39 | CCn1cc(C(=O)O)c(=O)c2cc(F)c(N3CCNCC3)nc21 | 2.06% | –
40 | CCOc1cc(N)c(Cl)cc1C(=O)NCC1CN(Cc2ccc(F)cc2)CCO1 (stereo not given) | -5.77% | –
